From PubChem BioAssay (NCATS)
Inconclusive results are not listed. Activity calls are given as the source filed them. Unless noted, calls follow the shape of the dose curve; as a rule, active = well fitted curve in either direction with a large enough effect (not every such curve was filed as active); inconclusive = small, poorly fitted or top-dose-only effect, or another doubt; inactive = flat fitted curve, though single readings scatter.

The compounds below were run against Mitogen-activated protein kinase 10 (Mus musculus) (UniProt Q61831) (assay: JNK3 AlphaScreen Assay (AID 530;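 also: kinase came from lysate of stimulated human HepG2 cells; signal reports phosphorylation of biotinylated GST-cJun 1-79 at Ser73 with 10 µM ATP; % is scaled to controls: 0 for no effect and ±100 for the full control effect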)). Details: JNK3 lysate, c-Jun phosphorylation; series mostly up to 57.1 µM; activity change, negative = inhibition: at the top concentration.
Method in brief: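 Inhibitors reduce antibody binding to phosphorylated biotin-cJun, lowering AlphaScreen luminescence. Lysates from HepG2 cells pre-activated by IL-1beta plus TNF-alpha supplied JNK3; compounds were titrated.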

Activity change, negative = inhibition, inactive:
c1ccc2c(c1)Cc1cc3cc4c(cc3nc1-2)OCO4 16.6%, COC(=O)c1ccc(C23CC2(C(NP(=O)(c2ccccc2)c2ccccc2)c2ccccc2)C3)cc1 (stereo unspecified) -13.7%, CCC/C=C(\CCC)C(NS(=O)(=O)c1cccc2cccnc12)c1ccc(C(=O)OC)cc1 (stereo unspecified) 3.14%, C[C@@H](C(=O)Nc1ccc2ccccc2c1)[C@@H]1C[C@@]1(C)[C@@H](NC(=O)c1cnccn1)c1ccccc1 -5.27%, COc1ccc2nc3c(c([Si](C)(C)C(C)(C)C)c2c1)Cn1c-3cccc1=O 0.0305%, COC(=O)[C@@]1(Cc2ccc(F)cc2)[C@H]2c3cc(C(=O)N4CCCC4)n(CCc4ccc(OC)c(Br)c4)c3C[C@H]2CN1C(=O)c1ccccc1 -25.1%, COC(=O)[C@@]1(Cc2ccccc2)[C@H]2c3cc(C(=O)N4CCCC4)n(Cc4ccc(O)c(OC)c4)c3C[C@H]2CN1C(=O)c1ccccc1 -19.2%, COC(=O)[C@@]1(Cc2ccc(F)cc2)[C@H]2c3cc(C(=O)N4CCCC4)n(CCc4ccc(O)c(O)c4)c3C[C@H]2CN1C(=O)c1ccccc1 -25.8%, COC(=O)c1ccc(C(NC(=O)c2ccco2)[C@]2(C)C[C@H]2C2CCCCC2)cc1 (stereo partly specified) -6.63%, C=C1C(=O)C=C2CN(C(=O)c3ccccc3)[C@@](Cc3ccc(F)cc3)(C(=O)OC)[C@@H]12 -9.34%, CC[C@H]1C2=C3C(CC[C@H]4C(OCc5ccc(F)cc5C(F)(F)F)OC[C@](C)([C@@H]34)N(C(=O)OC(C)(C)C)C2)C(COC(C)=O)C1COC(C)=O (stereo partly specified) -1.47%, CCC/C=C(\CCC)C(NC(=O)c1ccc(C(=O)OC)cc1)c1ccc(C(=O)OC)cc1 (stereo unspecified) 25.6%, COC(=O)[C@@H]1C[C@H]1[C@@H](NC(=O)c1ccccc1)c1ccccc1 1.62%, CCC/C=C(\CCC)C(NP(=O)(c1ccccc1)c1ccccc1)c1ccc(-c2ccccc2)cc1 (stereo unspecified) -2.81%, COC(=O)[C@@]1(Cc2ccc(F)cc2)[C@H]2c3cc(C(=O)N(C)C)n(Cc4ccc(C)o4)c3C[C@H]2CN1C(=O)c1ccccc1 -27.6%, CCC/C=C(\CCC)C(NS(=O)(=O)CC12CCC(CC1=O)C2(C)C)c1ccc(C(=O)OC)cc1 (stereo unspecified) 18.1%, CCC/C=C(\CCC)C(NS(=O)(=O)c1cccc2cccnc12)c1ccc(-c2ccccc2)cc1 (stereo unspecified) 11%, COC(=O)[C@@]1(Cc2ccc(F)cc2)[C@H]2c3cc(C(=O)N(C)C)n(Cc4ccc(C)c(F)c4F)c3C[C@H]2CN1C(=O)c1ccccc1 -20.9%, CC(C)c1cccc2nc3c(c(C(C)(C)C)c12)Cn1c-3cccc1=O 21.3%, O=C(Cc1ccccc1I)Nc1ccccc1 9.05%, c1ccc2c(c1)Cc1cc3ccccc3nc1-2 1.95%, CCC/C=C(\CCC)C(NC(=O)c1cccs1)c1ccc(C(F)(F)F)cc1 (stereo unspecified) 3.47%, CCCC[C@@H]1C[C@H]1C(NC(=O)c1cccs1)c1ccc(-c2ccccc2)cc1 (stereo partly specified) 7.7%, CCCC[C@@H]1C[C@H]1C(NC(=O)Cc1ccccc1)c1ccc(Cl)cc1 (stereo partly specified) 5.19%, CCCC[C@@H]1C[C@H]1C(NC(=O)c1cccs1)c1ccc(C(F)(F)F)cc1 (stereo partly specified) 18.5%, CCCC[C@@H]1C[C@H]1C(NC(=O)c1ccco1)c1ccc(C(=O)OC)cc1 (stereo partly specified) 12.4%, CCCC[C@@H]1C[C@H]1C(NC(=O)c1ccc(C(F)(F)F)cc1)c1ccc(C(=O)OC)cc1 (stereo partly specified) 8.73%

These compounds were tested against Cytochrome P450 2C9 (Homo sapiens) (UniProt P11712) (assay: qHTS Assay for Inhibitors and Substrates of Cytochrome P450 2C9 (AID 883; active = well fitted inhibition curve with a large enough effect; also: potency is read from the fitted curve at half-maximal effect; nearly all actives have a fitted effect of over 60% in size)). Details: recombinant CYP2C9, luciferin-H luminescence, 60 min; series mostly up to 57.1 µM; activity change, negative = inhibition: at the top concentration.
Method in brief: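 CYP2C9 deoxyluciferin hydroxylation, 37C, 60 min with NADPH regeneration; 10nM enzyme, 100uM Luciferin-H (KM). Glo detection reagent stopped reaction; luminescence normalized to sulphaphenazole (57uM) full inhibition.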

Chain of Cytochrome P450 2C9 (Homo sapiens) (P11712 whole entry, looked up): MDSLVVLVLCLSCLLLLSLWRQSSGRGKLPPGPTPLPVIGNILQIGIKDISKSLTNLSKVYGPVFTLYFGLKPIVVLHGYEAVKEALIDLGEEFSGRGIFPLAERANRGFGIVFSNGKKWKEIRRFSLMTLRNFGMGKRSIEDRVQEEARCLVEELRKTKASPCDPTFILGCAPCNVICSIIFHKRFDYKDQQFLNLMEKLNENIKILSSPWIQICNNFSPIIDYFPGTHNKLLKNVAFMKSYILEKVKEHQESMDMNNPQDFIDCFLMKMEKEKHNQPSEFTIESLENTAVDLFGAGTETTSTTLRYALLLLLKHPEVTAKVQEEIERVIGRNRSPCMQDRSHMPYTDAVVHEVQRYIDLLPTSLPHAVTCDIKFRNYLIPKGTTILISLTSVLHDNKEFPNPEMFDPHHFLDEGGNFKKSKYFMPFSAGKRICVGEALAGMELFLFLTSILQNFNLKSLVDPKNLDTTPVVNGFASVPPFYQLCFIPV

Potency, active:
CCCC/C=C/C(NC(=O)c1cccs1)c1ccccc1 (stereo unspecified) 316 nM, CCCC[C@@H]1C[C@H]1C(NC(=O)c1ccccc1)c1ccccc1 (stereo partly specified) 7940 nM, S=C(Nc1ccccc1)Nc1ccccc1C#Cc1ccccc1 3980 nM, COc1ccc2nc3c(cc2c1)Cc1ccccc1-3 6310 nM, CCC[C@@H]1C[C@@]1(CCC)C(NS(=O)(=O)c1cccc2cccnc12)c1ccc(Cl)cc1 (stereo partly specified) 7940 nM, CCCC[C@@H]1C[C@H]1C(NC(=O)c1ccccc1)c1ccccc1C(F)(F)F (stereo partly specified) 1260 nM, c1ccc2c(c1)Cc1cc3cc4c(cc3nc1-2)OCO4 3980 nM, CCC/C=C(\CCC)C(NS(=O)(=O)c1cccc2cccnc12)c1ccc(C(=O)OC)cc1 (stereo unspecified) 1580 nM, C[C@@H](C(=O)Nc1ccc2ccccc2c1)[C@@H]1C[C@@]1(C)[C@@H](NC(=O)c1cnccn1)c1ccccc1 63.1 nM, COC(=O)[C@@]1(Cc2ccc(F)cc2)[C@H]2c3cc(C(=O)N4CCCC4)n(CCc4ccc(OC)c(Br)c4)c3C[C@H]2CN1C(=O)c1ccccc1 3160 nM, COC(=O)[C@@]1(Cc2ccccc2)[C@H]2c3cc(C(=O)N4CCCC4)n(Cc4ccc(O)c(OC)c4)c3C[C@H]2CN1C(=O)c1ccccc1 2510 nM, COC(=O)[C@@]1(Cc2ccc(F)cc2)[C@H]2c3cc(C(=O)N4CCCC4)n(CCc4ccc(O)c(O)c4)c3C[C@H]2CN1C(=O)c1ccccc1 3160 nM, C=C1C(=O)C=C2CN(C(=O)c3ccccc3)[C@@](Cc3ccc(F)cc3)(C(=O)OC)[C@@H]12 3980 nM, CCC/C=C(\CCC)C(NC(=O)c1ccc(C(=O)OC)cc1)c1ccc(C(=O)OC)cc1 (stereo unspecified) 2000 nM, CCC/C=C(\CCC)C(NS(=O)(=O)c1cccc2cccnc12)c1ccc(-c2ccccc2)cc1 (stereo unspecified) 2000 nM, c1ccc2c(c1)Cc1cc3ccccc3nc1-2 10000 nM, CCCC[C@@H]1C[C@H]1C(NC(=O)c1cccs1)c1ccc(-c2ccccc2)cc1 (stereo partly specified) 1580 nM, CCCC[C@@H]1C[C@H]1C(NC(=O)c1cccs1)c1ccc(C(F)(F)F)cc1 (stereo partly specified) 1580 nM, CCCC[C@@H]1C[C@H]1C(NC(=O)c1ccco1)c1ccc(C(=O)OC)cc1 (stereo partly specified) 794 nM
